Luc counter: counter-screen: inhibitors of Kinase-Glo firefly luciferase; Kinase-Glo luciferase, ATP luminescence, 8 min; Q27757; 0.28% of 200,000 active; Potency, µM (top dose mostly 38.3 µM), for inactives: top-dose activity change, negative = inhibition, usual class: inhibitors; AID 1379; note: nearly all actives have a fitted effect of over 60% in size
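Substrate mix (final 50 mM imidazole pH 7.2, 50 mM KCl, 7 mM MgCl2, 10 uM ATP, 0.01% Tween 20, 0.05% BSA) plus pin-tool compound, then Kinase-Glo detection mix; 8 min ambient, luminescence read.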
RORg inh: blocks mouse ROR gamma transcriptional activity; P51450; Drosophila S2 Gal4-RORgamma UAS-luciferase reporter, 20 h; Potency, µM (highest dose often 53.6 µM), for inactives: top-dose activity change, negative = inhibition, actives largely listed as inhibitors; 5.4% of 310,000 active; note: nearly all actives have a fitted effect of over 60% in size
Target sequence (P51450 whole entry, looked up, the tested form may be a part): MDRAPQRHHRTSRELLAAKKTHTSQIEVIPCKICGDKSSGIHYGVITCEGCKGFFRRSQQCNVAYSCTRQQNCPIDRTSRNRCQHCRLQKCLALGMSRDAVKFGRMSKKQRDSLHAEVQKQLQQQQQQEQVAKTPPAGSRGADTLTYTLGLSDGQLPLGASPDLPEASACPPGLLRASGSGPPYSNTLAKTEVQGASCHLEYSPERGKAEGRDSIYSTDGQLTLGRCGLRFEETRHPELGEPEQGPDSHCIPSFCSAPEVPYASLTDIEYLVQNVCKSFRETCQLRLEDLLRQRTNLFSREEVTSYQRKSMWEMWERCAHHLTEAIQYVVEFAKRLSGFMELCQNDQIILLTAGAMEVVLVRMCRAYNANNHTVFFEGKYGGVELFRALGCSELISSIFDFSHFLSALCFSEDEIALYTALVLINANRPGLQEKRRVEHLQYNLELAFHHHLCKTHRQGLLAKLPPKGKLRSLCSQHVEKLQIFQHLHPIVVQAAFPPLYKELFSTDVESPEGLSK
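ROR gamma transcriptional activity was tracked as Gal4-UAS luciferase output in stably transfected Drosophila Schneider cells, with compound added 1 hr before 700 uM copper sulfate induction and a 20 hr ambient-temperature incubation.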
VP16 counter: counter-screen for ROR gamma inhibitors: Gal4-VP16 reporter. 3.5% of 310,000 active. Potency, µM (series often up to 53.6 µM), for the others: at the top dose activity, negative = inhibition, usual class: inhibitors. AID 2546. Drosophila S2 Gal4-VP16 UAS-luciferase, luminescence, 20 h;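 note: Gal4-VP16 expression switched on by copper sulfate through the metallothionein promoter; nearly all actives have a fitted effect of over 50% in size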
An asterisk follows results filed as active; ? = inconclusive; nt = no result shown; [ ] = dose if it differs, or a comment. Hits are enriched below; roughly 6.4% of the tested compounds scored in any of these assays. Calls come from the whole dose curve; as a rule, active = well fitted curve in the direction sought with a large enough effect; inconclusive = small, poorly fitted or top-dose-only effect, or another doubt; inactive = no such curve, though single readings can be large; an effect the other way counts as inactive or inconclusive. % is set by controls: 0 for no effect and ±100 for the full control effect; potency is the fitted concentration of half-maximal effect.

SMILES | Luc counter | RORg inh | VP16 counter
Cc1cccc(/C=C(\c2nc3ccccc3[nH]2)S(=O)(=O)c2ccccc2)c1 | 4.3% | ? | -78.1%
COCCn1c(=O)[nH]c2cc(C(=O)N3CCN(c4ccccc4OC)CC3)ccc2c1=O | 0.2% | -3.3% | -3.8%
CCOC(=O)CC(=O)NC(C)(C)CCCCC(C)(C)NC(=O)CC(=O)OCC | nt | -0.3% | 20.3%
COc1ccc2c(-c3ccccc3)cc(=O)[nH]c2c1 | -1.5% | 21.7% | 17.3%
Cc1ccc2c(c1)COc1c3ccc(C(=O)O)cc3nn1-2 | nt | 2µM* | 5.01µM*
Cc1cc(Cl)ccc1NC(=S)Nc1ccccn1 | 1.7% | 1µM* | 1.26µM*
COC(=O)c1cc(NC(=S)NC(=O)c2ccccc2)ccc1N1CCOCC1 | nt | 17.8µM* | ?
O=C(CC1N=C(Cc2ccccc2)NNC1=O)N/N=C/c1ccc([N+](=O)[O-])cc1 (centres undefined) | 1.8% | -7.6% | 26.6%
CC[C@](N)(CCC(=O)O)C(=O)O | -0.8% | -23.8% | ?
CCOC(=O)c1c(C)cc(O)c(C=O)c1O | -7.5% | 11.2µM* | ?
Cc1ccc(NC(=S)Nc2c(C)n(C)n(-c3ccccc3)c2=O)cc1Cl | -1.6% | -37.0% | 2.6%
CO[C@@H]1COC(=O)C/C=C\[C@H](C)COC(=O)[C@H](C)NC(=O)C/C=C\[C@H]1C | nt | -10.9%[10 µM] | 0.9%[10 µM]
COc1ccc(-n2c(-c3ccc(Cl)cc3)c[nH]c2=S)cc1 | nt | 0.447µM* | 2.82µM*
COc1ccc(NC(=O)CN2CCN(c3c(C)cc(C)cc3C)CC2)cc1 | nt | 42.6%[1.91 µM] | 13.7%
CC(=O)c1c(CC(=O)O)[nH]n(-c2nc3ccccc3s2)c1=O | 6.31µM* | -0.1% | 1.9%
COc1ccc(NC(=O)C(=O)N2N=C(C(C)C)CC2(O)C(F)(F)F)cc1 (centres undefined) | -1.3% | 7.94µM* | ?
CCOC(=O)C(NCc1ccccn1)(NC(=O)c1cccnc1)C(F)(F)F (centres undefined) | 2.0% | 15.8µM* | 0.9%
CCC(=O)Nc1ccccc1C(=O)C(=O)Nc1ccccc1 | -0.4% | ? | -16.8%
O=CN/C=C/c1cc(O)ccc1O | nt | 11.2µM* | 15.8µM*
NC1=NC(=O)/C(=C/c2ccccc2OS(=O)(=O)c2ccccc2)S1 | -0.9% | 0.0% | -3.2%
CCC(=O)Nc1nnc(S(=O)(=O)N(C)c2ccccc2)s1 | nt | -17.3% | -1.0%
CCOc1ccc(CNC(=O)CCCn2nc(C)c3c(C)n(-c4ccc(C)cc4)nc3c2=O)cc1 | nt | 13.6% | -5.6%
FC(F)Oc1ccc(/C=N/n2c(Cc3ccc(Br)cc3)n[nH]c2=S)cc1 | nt | 8.91µM* | ?
O=C(N/N=C/c1cn(-c2ccccc2)nc1-c1cc2ccccc2o1)c1cccnc1 | -4.9% | 3.98µM* | 1.41µM*
O=C(NNC(=S)Nc1ccccc1)c1cc(-c2cccnc2)nc2ccccc12 | 1.5% | -35.3% | -11.7%
SMILES | Luc counter | RORg inh | VP16 counter
O=C(Cc1ccc(NC2=NC3CS(=O)(=O)CC3S2)cc1)NCc1ccccc1Cl (centres undefined) | nt | 10.2% | -4.0%
O=C(Nc1ccccc1)c1ccccc1NS(=O)(=O)c1ccc(Cl)s1 | 4.1% | ? | ?
O=C(N/N=C/c1cc([N+](=O)[O-])cc([N+](=O)[O-])c1O)/C(=C\c1cccs1)NC(=O)c1ccccc1 | 7.5% | 11.2µM* | ?
Cc1cc(-c2nnnn2-c2ccc(F)cc2)no1 | nt | 12.2% | 3.3%
Cc1cccc(OCC(=O)Nc2ccc3c(c2)C(=O)NC3=O)c1 | nt | -1.8% | -3.3%
Cc1cccc(NC(=O)CCc2ccccc2)c1C | nt | 13.6% | 4.7%
CCOc1cc(/C=N/NC(=O)c2cccnc2)ccc1OCC(=O)N(C)C | -0.7% | 24.9% | -3.2%
Cc1c(C(=O)OCC(C)C)[nH]c2c1C(=O)CC(c1cccs1)C2 (centres undefined) | -5.9% | ? | ?
CCCc1nnc(NC(=O)CCC(=O)N2CCCCCC2)s1 | -2.7% | 26.3% | 5.2%
S=C(Nc1cccnc1)NC1CCCC1 | -0.3% | 1.3% | -8.3%
Cc1ccccc1CS(=O)(=O)c1cn(CC(=O)N2CCOCC2)c2ccccc12 | nt | 17.2% | 0.4%
Nc1cccc(C(=O)NCCNC(=O)c2cccc(N)c2)c1 | nt | -7.8% | 0.4%
COC(=O)COc1c(Cl)cc(Cl)c2ccc(C)nc12 | 2.5% | ? | 22.4µM*
CCOC(=O)C1CCCN(CC(=O)c2c[nH]c3ccc(C)cc23)C1 (centres undefined) | nt | 1.0% | 6.7%
CC1(C)S[C@@H]2[C@H](NC(=O)[C@H](NC(=O)N3CCN(S(C)(=O)=O)C3=O)c3ccccc3)C(=O)N2[C@H]1C(=O)O | nt | 4.3% | 2.1%
Cc1ccc(-n2c(Cc3ccccc3)n[nH]c2=S)cc1 | -2.1% | 3.98µM* | 10µM*
CC1OC(OCC2OC(Oc3cc(O)c4c(c3)OC(c3ccc(O)cc3)CC4=O)C(O)C(O)C2O)C(O)C(O)C1O (centres undefined) | nt | -5.2% | -8.0%
Cc1ccccc1Cn1c(C)nc2ccccc21 | nt | ? | 3.55µM*
Cc1cnn(-c2cc(N/N=C/c3ccccc3F)ncn2)c1 | -0.3% | 7.1% | -14.7%
Clc1ccc(CSCCc2ccncc2)cc1Cl | -2.7%[7.66 µM] | nt | nt
Cc1cc2c(cc1C)N(C(=O)CSC1=NCCS1)C(C)(C)c1ssc(=S)c1-2 | -0.8% | 3.98µM* | 1.5%[0.365 µM]
COc1cccc(CNCc2ccccc2Br)c1OC | nt | -41.6% | 2.6%
CN(Cc1cccc(C(F)(F)F)c1)C(=O)C1CCC(=O)N(CC2CCCCC2)C1 (centres undefined) | nt | 51.0% | -4.9%
CCc1ccc(NC(=O)CS(=O)CC(=O)Nc2ccc(-n3cnnn3)c(C)c2)cc1 (centres undefined) | nt | ? | 4.6%
CON(C)C(=O)c1nnc2c(n1)[nH]c1ccccc12 | nt | 1.0%[10 µM] | -6.4%[10 µM]
SMILES | Luc counter | RORg inh | VP16 counter
CCOC(=O)C(C(=O)OCC)N(C#N)c1nc(N(C)C)nc(N(C)C)n1 | 2.3% | -4.3% | 2.7%
Cc1cccc(C)c1NC(=S)N(CCCN1CCCCC1)Cc1ccco1 | 1.2% | -24.9% | 5.5%[10 µM]
COc1ccc(O)c(/C=N/c2nc3ccccc3n2C)c1 | nt | ? | -2.7%
CCNc1oc(-c2ccccc2F)nc1S(=O)(=O)c1ccccc1 | nt | 14.4% | 2.0%
COC(=O)Cc1cc(=O)n2[nH]c(C)c(-c3ccccc3)c2n1 | 0.8% | 3.55µM* | 3.98µM*
Fc1ccccc1-c1n[nH]c(=S)n1C1CC1 | nt | 10µM* | ?
CCNC(=S)NNC(=O)c1nn(C)c(C)c1Cl | 0.6% | ? | -10.1%
S=C(Nc1ccccc1Cl)N(Cc1cccnc1)Cc1ccco1 | 2.8% | -16.9% | 7.9%
CCOC(=O)C1(CCc2ccccc2)CCN(C(=O)C2CCCO2)CC1 (centres undefined) | nt | -0.3% | ?
CCC(CC)c1nnc(NC(=O)c2cc(C(=O)OC)cc([N+](=O)[O-])c2)s1 | 3.2% | 7.08µM* | ?
CCc1nc2ccccc2n1Cc1ccccc1OC | -2.8% | 7.08µM* | ?
CC(=O)Nc1ccc(NC(=S)Nc2ccccc2)cc1 | 1.6% | -25.5% | -12.0%
O=C(Cc1ccccc1)Nc1ccccc1C(=O)N1CCN(c2ccccc2)CC1 | nt | ? | 2.8%
O=C(Nc1ccc(OC(F)(F)F)cc1)C1CCCN(S(=O)(=O)c2cnc[nH]2)C1 (centres undefined) | nt | 22.8% | -6.8%
N#Cc1nccnc1S(=O)(=O)c1cccs1 | nt | 3.16µM* | 3.55µM*

Screening data (PubChem BioAssay)
